The values below come from PubChem BioAssay (NCATS).

Results filed as inconclusive are left out. Active and inactive are the calls of the source. Unless noted, calls follow the shape of the dose curve; as a rule, active = well fitted curve in the direction sought with a large enough effect; inconclusive = small, poorly fitted or top-dose-only effect, or another doubt; inactive = no such curve, though single readings can be large; an effect the other way counts as inactive or inconclusive.

The target of test [1] is Estrogen receptor (Homo sapiens) (UniProt P03372). In words: qHTS assay for small molecule antagonists of estrogen receptor alpha signaling (AID 588513; active = well fitted curve in the direction sought with a large enough effect in the signal ratio, with a control signal flat, not every such curve was filed as active; the % refers to the signal ratio; also: % is scaled to controls: 0 for no effect and ±100 for the full control effect). In a few lines:
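Antagonist-mode qHTS in ER-alpha-UAS-bla HEK 293 cells: compound titration, 0.5nM estradiol for 18 h, CCF4 fluorescence, Hill-derived IC50.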
(In general: In qHTS, concentration-response curves come from the screen itself.)

For test [2] the target is unchanged. In words: qHTS assay for small molecule agonists of estrogen receptor alpha signaling (AID 588514; calls by dose curve;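 also: 0% = vehicle only and 100% = reference agonist; nearly all actives have a fitted effect of over 70% in size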). In a few lines: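 Cells were plated at 5000/well, incubated 4 hrs at 37 C, dosed with compound titration series, incubated 18 hrs at 37 C, loaded with CCF4 dye for 2 hrs at RT, then fluorescence was read.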
Test [3] concerns the target Peroxisome proliferator-activated receptor gamma (Homo sapiens) (UniProt P37231). The test can be described thus: qHTS assay for small molecule antagonists of peroxisome proliferator-activated receptor gamma signaling (AID 588537; active = well fitted inhibition curve with a large enough effect in the signal ratio, with a control signal flat, not every such curve was filed as active; the % refers to the signal ratio;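 also: reporter cells co-stimulated with 50 nM rosiglitazone agonist during compound treatment; % of control where 0% means no effect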). In a few lines: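 PPARγ-UAS-bla HEK293 cells (3000/well) in 1% charcoal/dextran-stripped FBS are treated with compound, then stimulated with 50 nM rosiglitazone for 16 h at 37 °C. Read-out is CCF4 β-lactamase fluorescence after 2 h at RT. IC50 comes from Hill fits normalised to rosiglitazone and DMSO.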

Test [4] deals with Vitamin D3 receptor (Homo sapiens) (UniProt P11473). The test can be described thus: qHTS assay for small molecule antagonists of vitamin D receptor signaling (AID 588541; calls by dose curve;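 also: receptor activated by calcitriol during compound treatment; series mostly up to about 77 µM; % is scaled to controls: 0 for no effect and ±100 for the full control effect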). The essentials:
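VDR-UAS-bla HEK293T cells in 2% charcoal-stripped FBS were stimulated with 1-alpha,25-dihydroxyvitamin D3 (3 nM final) plus compound for 16 h at 37 C. The beta-lactamase CCF4 readout was normalized to 50 nM agonist and DMSO, and Hill fits gave IC50.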

Test [5] has the same target. In words: qHTS assay for small molecule agonists of vitamin D receptor signaling (AID 588543; calls by dose curve;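 also: 0% = DMSO basal and 100% = reference agonist control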). The essentials:
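Measured: β-lactamase reporter activity (CCF4, 405 nm excitation, 460/530 nm emission) in HEK293T VDR-UAS-bla cells after 16 h compound exposure at 37 °C. Normalization against 50 nM 1α,25-dihydroxyvitamin D3 and DMSO; Hill-fit EC50.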

A short description of test [6]: qHTS assay for small molecule agonists of retinoid X receptor alpha signaling (AID 588544; calls by dose curve;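 as to activation: 0% = DMSO basal wells and 100% = reference agonist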). The settings on record: HEK293T RXRa-UAS-bla, beta-lactamase reporter, 18 h; 530 nm emission.
The target of test [7] is Retinoic acid receptor RXR-alpha (Homo sapiens) (UniProt P19793). The description is as above.
Test [8] deals with Thyroid hormone receptor beta (Homo sapiens) (UniProt P10828). The test can be described thus: qHTS assay for small molecule agonists of thyroid hormone receptor beta signaling (AID 588545; calls by dose curve;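 also: 0% = DMSO only and 100% = 10 nM T3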). The essentials: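 TR-UAS-bla GripTite HEK 293 cells (2500/well, medium with 2% charcoal/dextran FBS) were treated in agonist mode for 18 h at 37 C, titrated. Beta-lactamase was read by CCF4 ratio after 2 h; normalized to 10 nM T3 (100%) and DMSO, Hill-fitted for EC50 and efficacy.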

Test [9] in a line: qHTS assay for small molecule antagonists of retinoid X receptor alpha signaling (AID 588546; active = well fitted inhibition curve with a large enough effect in the signal ratio, with a control signal flat, not every such curve was filed as active; the % refers to the signal ratio;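 also: cells stimulated with 9-cis-retinoic acid as agonist; % is scaled to controls: 0 for no effect and ±100 for the full control effect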). The settings on record: HEK293T RXRa-UAS-bla, beta-lactamase ratio, antagonist mode; measured here: W530 green channel, cytotoxicity proxy. The essentials:
(§1)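 Beta-lactamase reporter inhibition, read as CCF4 fluorescence ratio (ex 405, em 460/530 nm) after 2 h at RT. HEK293T UAS-bla cells, 2500/well, were stimulated with 9-cis-RA at 500 or 100 nM final alongside test compound for 18 h at 37 C.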

The target in test [10] is Retinoic acid receptor RXR-alpha (Homo sapiens) (UniProt P19793). The test is described as above. The settings on record: HEK293T RXRa-UAS-bla, beta-lactamase ratio, antagonist mode. The essentials:
as §1

Test [11] can be described thus: qHTS assay for small molecule agonists of the antioxidant response element (ARE) signaling pathway (AID 651741; active = well fitted activation curve with a large enough effect in the signal ratio; the % refers to the signal ratio; also: % of control where 0% means no effect). The essentials:
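CellSensor ARE-bla HepG2 cells (2,000/well) carrying ARE-driven beta-lactamase, exposed 16 h at 37 C. LiveBLAzer B/G FRET substrate added for 2 h at room temperature; fluorescence intensity read.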

A short description of test [12]: qHTS assay for small molecule activators of the p53 signaling pathway (AID 651743; active = well fitted activation curve with a large enough effect in the signal ratio, not every such curve was filed as active; the % refers to the signal ratio; also: series mostly up to about 92 µM; % of control where 0% means no effect). The conditions noted are these: HCT-116 p53RE-bla, beta-lactamase FRET ratio, 16 h; activation: stronger effect = higher value. In a few lines:
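p53RE-bla HCT-116 cells carrying a beta-lactamase reporter under p53 response elements were exposed to compounds for 16 hours at 37 C. Reporter activity read as fluorescence after 2 hours at room temperature with LiveBLAzer B/G FRET substrate.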

Test [13] can be described thus: qHTS assay for small molecule activators of the nuclear factor-kappa B (NF-kB) signaling pathway (AID 651749; active = well fitted activation curve with a large enough effect in the signal ratio; the % refers to the signal ratio; also: series mostly up to about 77 µM; % of control where 0% means no effect). The conditions noted are these: NF-kB-bla ME-180 cells, beta-lactamase FRET ratio, 16 h; activation: stronger effect = higher value. In a few lines: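 NF-kB-bla ME-180 cells carrying a beta-lactamase reporter under an NF-kB response element, 2,000 cells/well, exposed to compound for 16 hr at 37C; FRET-based beta-lactamase fluorescence read-out of pathway activation.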

Test [14] in a line: qHTS assay for environmental chemicals that activate the Aryl hydrocarbon Receptor (AhR) signaling pathway (AID 651777). Also: % of control where 0% means no effect; nearly all actives have a fitted effect of over 15% in size. The settings on record: 1A2-DRE human hepatoma cells, luciferase, 24 h; activation: stronger effect = higher value. In a few lines:
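Quantitative HTS in stably transfected human liver-derived cells whose luciferase gene sits downstream of the CYP1A2 promoter and dioxin response element. After 24 hr exposure at 37 C, One-Glo luminescence was measured.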

Test [15] concerns the target Peroxisome proliferator-activated receptor alpha (Homo sapiens) (UniProt Q07869). The test can be described thus: qHTS assay for small molecule agonists of the peroxisome proliferator-activated receptor alpha (PPARalpha) signaling pathway (AID 651778). Also: % of control where 0% means no effect. The settings on record: PathHunter PPARalpha complementation, chemiluminescence, 6 h; stronger effect = higher value. The essentials: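 Enzyme-fragment complementation assay in which ligand-bound PPARalpha translocates and forms an active enzyme that generates chemiluminescence. Cells were plated overnight, exposed to compound for 6 hr at 37 C, and then given detection reagent for 60 min at room temperature.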

The nature of test [16]: qHTS assay for cell viability of HEK293 cells (AID 743288). Also: % is scaled to controls: 0 for no effect and ±100 for the full control effect; nearly all actives have a fitted effect of over 50% in size. The settings on record: ATP luminescence (CellTiter-Glo), 18 h; max response: stronger effect = lower value. In a few lines:
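Luminescent ATP quantitation served as the viability read-out. Cells (parental HEK293, 2,000/well) received compounds after at least 5 h at 37 C and were exposed for 18 h before a 30 min room-temperature reagent step.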

Test [17] in a line: qHTS assay for cell viability of the p53RE-bla HCT-116 cell line (AID 743292). Also: % is scaled to controls: 0 for no effect and ±100 for the full control effect; nearly all actives have a fitted effect of over 55% in size. The essentials:
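Viability of compound-treated p53RE-bla HCT-116 cells is taken from ATP-dependent luciferase luminescence. Treatment lasts 16 h at 37 C after a 5 h settling period; detection follows 30 min at room temperature.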

For another test, the target named is Furin (Homo sapiens) (UniProt P09958). In words: Furin counterscreen qHTS for Zika virus inhibitors (AID 1347149).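 Also: purified recombinant full-length human furin enzyme at 5 nM; fluorescence gain from furin cutting a BOC-RVRR-AMC peptide substrate over 15 min; top concentration of the series differs between compounds; plate controls were no-inhibitor control for no effect and no-enzyme control for full effect; nearly all actives have a fitted effect of over 70% in size.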 In a few lines:
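Fluorogenic cleavage of BOC-RVRR-AMC (2 microM final, Km ~15 µM) was monitored (ex 340, em 450 nm) at 37C after 15 min RT preincubation of 5 nM furin with compounds in HEPES pH 7.0 buffer with CaCl2 and Triton X-100. Percent inhibition was fitted to a 4-parameter Hill curve.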
(Counterscreens check selectivity or assay interference.)

The test system of test [18] is Zika virus NS2B-NS3 protease (unlinked). In words: Optimization of GU AMC qHTS for Zika virus inhibitors: Unlinked NS2B-NS3 protease assay (AID 1347151).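 Also: series mostly up to about 52 µM; 0% = no-inhibitor control and -100% = no-enzyme control; nearly all actives have a fitted effect of over 80% in size.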 In a few lines: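 In this qHTS, compounds acted on 25 nM unlinked Zika NS2B–NS3 in pH 8.0 Tris/Tween buffer. Cleavage of an AMC peptide ran 15 min at room temperature, to about 20% conversion.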
The nature of test [19]: Vero cells viability qHTS for Zika virus inhibitors (AID 1347167). Also: % is scaled to controls: 0 for no effect and ±100 for the full control effect. The essentials:
(§2)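 Cells seeded at 2.5 x 10^5 cells/mL in DMEM with 4% FBS and attached overnight at 37 degrees C, then exposed to compound for 24 to 48 hours. Viability read as ATP content by CellTiter Glo luminescence.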

Test [20] is described as follows: HepG2 cells viability qHTS for Zika virus inhibitors (AID 1347168). Also: % is scaled to controls: 0 for no effect and ±100 for the full control effect. In a few lines:
as §2

A short description of test [21]: Tertiary RLuc qRT-PCR qHTS assay for Zika virus inhibitors (AID 1347169). Also: top concentration of the series differs between compounds; % is scaled to controls: 0 for no effect and ±100 for the full control effect; nearly all actives have a fitted effect of over 55% in size. The essentials: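 Inhibition of ZIKV-RLuc replication in Vero cells, read as Renilla luminescence 1-1.5 hrs after live-cell substrate addition, following 48-72 hrs infection at MOI 1-2 in presence of compound.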
For orientation: Quantitative PCR measures a nucleic acid by following its amplification.

In test [22] the target is Nuclear receptor subfamily 1 group I member 2 (Rattus norvegicus) (UniProt Q9R1A7). In words: qHTS assay for small molecule activators of the rat pregnane X receptor (rPXR) signaling pathway (AID 651751; call rule not given here; also: 0% is about no effect). The settings on record: rPXR reporter cells, luciferase (One-Glo), 24 h.
Sequence of Nuclear receptor subfamily 1 group I member 2 (Rattus norvegicus) (Q9R1A7 whole entry, looked up): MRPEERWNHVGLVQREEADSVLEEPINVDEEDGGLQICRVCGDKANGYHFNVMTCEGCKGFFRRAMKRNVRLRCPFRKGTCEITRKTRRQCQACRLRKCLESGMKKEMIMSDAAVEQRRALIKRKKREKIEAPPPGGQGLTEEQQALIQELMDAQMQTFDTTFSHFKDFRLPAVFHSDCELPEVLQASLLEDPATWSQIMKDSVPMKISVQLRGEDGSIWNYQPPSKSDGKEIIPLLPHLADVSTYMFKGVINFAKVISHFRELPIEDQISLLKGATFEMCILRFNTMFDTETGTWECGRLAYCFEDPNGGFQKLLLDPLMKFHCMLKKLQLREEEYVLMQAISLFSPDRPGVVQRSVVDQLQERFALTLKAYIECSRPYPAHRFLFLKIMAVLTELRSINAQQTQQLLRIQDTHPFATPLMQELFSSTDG

Sequence of Estrogen receptor (Homo sapiens) (P03372 whole entry, looked up): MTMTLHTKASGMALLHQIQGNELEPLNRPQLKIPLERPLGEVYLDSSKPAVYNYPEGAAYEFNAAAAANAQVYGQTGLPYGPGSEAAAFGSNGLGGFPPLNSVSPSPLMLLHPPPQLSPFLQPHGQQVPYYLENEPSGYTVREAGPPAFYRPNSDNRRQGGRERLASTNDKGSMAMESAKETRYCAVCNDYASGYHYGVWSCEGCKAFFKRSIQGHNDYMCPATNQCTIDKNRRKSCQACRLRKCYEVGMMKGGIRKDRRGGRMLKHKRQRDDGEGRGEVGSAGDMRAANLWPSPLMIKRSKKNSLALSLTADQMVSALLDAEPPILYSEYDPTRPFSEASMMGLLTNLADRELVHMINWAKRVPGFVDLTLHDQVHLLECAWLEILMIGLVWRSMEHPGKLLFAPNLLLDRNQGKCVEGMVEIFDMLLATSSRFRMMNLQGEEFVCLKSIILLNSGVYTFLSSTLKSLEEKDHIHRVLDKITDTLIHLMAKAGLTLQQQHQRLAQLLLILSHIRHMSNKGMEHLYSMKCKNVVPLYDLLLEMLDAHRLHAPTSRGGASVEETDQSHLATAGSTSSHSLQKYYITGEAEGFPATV
Sequence of Vitamin D3 receptor (Homo sapiens) (P11473 whole entry, looked up): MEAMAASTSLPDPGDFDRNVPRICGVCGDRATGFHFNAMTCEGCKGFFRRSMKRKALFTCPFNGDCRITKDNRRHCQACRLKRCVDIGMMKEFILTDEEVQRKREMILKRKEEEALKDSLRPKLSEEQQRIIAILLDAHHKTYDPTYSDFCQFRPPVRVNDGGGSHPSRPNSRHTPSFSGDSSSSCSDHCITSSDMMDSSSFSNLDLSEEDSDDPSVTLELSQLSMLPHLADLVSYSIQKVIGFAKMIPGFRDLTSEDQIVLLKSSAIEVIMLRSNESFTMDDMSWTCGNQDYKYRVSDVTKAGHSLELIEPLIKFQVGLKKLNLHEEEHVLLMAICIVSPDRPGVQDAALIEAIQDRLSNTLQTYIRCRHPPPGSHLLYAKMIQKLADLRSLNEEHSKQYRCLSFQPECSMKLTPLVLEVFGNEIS
Sequence of Retinoic acid receptor RXR-alpha (Homo sapiens) (P19793 whole entry, looked up): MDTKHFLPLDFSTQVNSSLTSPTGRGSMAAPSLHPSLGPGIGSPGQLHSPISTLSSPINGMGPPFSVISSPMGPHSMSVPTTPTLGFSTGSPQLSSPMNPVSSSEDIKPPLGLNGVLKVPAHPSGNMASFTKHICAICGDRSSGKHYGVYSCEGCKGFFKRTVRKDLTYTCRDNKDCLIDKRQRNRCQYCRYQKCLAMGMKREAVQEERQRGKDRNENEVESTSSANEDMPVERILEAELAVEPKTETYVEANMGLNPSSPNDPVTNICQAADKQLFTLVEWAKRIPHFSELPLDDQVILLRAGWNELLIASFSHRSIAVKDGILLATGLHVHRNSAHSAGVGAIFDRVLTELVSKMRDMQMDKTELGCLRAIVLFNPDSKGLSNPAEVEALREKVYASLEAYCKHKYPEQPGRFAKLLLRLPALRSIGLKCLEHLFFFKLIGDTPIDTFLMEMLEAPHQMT
Sequence of Thyroid hormone receptor beta (Homo sapiens) (P10828 whole entry, looked up): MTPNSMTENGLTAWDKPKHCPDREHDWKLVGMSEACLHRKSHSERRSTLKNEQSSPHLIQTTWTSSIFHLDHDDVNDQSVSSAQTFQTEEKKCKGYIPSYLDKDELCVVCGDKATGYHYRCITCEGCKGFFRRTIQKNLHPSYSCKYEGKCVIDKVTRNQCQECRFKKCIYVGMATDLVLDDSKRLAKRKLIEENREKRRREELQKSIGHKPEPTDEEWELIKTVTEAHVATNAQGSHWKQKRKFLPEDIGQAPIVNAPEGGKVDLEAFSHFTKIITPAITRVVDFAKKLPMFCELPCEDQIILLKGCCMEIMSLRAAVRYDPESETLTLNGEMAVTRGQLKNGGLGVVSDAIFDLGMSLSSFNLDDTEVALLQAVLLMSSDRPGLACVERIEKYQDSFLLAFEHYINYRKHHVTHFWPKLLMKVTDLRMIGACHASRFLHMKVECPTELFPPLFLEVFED
Sequence of Furin (Homo sapiens) (P09958 whole entry, looked up): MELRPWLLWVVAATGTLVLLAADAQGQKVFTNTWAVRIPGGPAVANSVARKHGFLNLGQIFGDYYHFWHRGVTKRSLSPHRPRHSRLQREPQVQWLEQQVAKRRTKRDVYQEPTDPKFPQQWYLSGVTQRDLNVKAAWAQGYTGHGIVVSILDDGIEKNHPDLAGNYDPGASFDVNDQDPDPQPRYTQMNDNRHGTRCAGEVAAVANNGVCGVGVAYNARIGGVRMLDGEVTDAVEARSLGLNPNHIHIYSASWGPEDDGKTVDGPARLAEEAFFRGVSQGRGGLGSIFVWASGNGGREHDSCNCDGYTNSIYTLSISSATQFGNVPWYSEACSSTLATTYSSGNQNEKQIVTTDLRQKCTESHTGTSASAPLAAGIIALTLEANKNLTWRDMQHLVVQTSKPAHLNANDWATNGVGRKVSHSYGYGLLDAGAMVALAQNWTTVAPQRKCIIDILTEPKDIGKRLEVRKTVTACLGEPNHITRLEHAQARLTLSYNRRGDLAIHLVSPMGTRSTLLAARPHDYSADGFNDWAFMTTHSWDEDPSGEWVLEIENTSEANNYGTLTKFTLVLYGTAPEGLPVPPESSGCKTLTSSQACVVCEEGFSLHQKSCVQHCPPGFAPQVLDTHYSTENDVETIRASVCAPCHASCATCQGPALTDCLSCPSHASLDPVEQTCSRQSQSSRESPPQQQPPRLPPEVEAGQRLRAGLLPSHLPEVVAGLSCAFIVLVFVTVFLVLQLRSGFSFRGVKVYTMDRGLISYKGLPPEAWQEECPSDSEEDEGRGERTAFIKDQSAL
Sequence of Peroxisome proliferator-activated receptor alpha (Homo sapiens) (Q07869 whole entry, looked up, the tested form may be a part): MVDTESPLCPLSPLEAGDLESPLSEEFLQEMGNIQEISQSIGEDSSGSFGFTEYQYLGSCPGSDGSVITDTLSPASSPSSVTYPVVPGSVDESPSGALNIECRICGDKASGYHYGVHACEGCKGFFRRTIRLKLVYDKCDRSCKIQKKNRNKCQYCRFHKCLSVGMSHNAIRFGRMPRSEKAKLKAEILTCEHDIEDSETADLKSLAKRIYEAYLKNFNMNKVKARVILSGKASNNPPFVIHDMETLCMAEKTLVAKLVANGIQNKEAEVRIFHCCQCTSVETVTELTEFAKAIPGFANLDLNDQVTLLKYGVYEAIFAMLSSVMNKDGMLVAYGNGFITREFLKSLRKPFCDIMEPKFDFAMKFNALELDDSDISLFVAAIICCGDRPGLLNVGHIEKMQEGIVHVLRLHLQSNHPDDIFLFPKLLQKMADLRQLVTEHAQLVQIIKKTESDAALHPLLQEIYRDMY
Sequence of Peroxisome proliferator-activated receptor gamma (Homo sapiens) (P37231 whole entry, looked up): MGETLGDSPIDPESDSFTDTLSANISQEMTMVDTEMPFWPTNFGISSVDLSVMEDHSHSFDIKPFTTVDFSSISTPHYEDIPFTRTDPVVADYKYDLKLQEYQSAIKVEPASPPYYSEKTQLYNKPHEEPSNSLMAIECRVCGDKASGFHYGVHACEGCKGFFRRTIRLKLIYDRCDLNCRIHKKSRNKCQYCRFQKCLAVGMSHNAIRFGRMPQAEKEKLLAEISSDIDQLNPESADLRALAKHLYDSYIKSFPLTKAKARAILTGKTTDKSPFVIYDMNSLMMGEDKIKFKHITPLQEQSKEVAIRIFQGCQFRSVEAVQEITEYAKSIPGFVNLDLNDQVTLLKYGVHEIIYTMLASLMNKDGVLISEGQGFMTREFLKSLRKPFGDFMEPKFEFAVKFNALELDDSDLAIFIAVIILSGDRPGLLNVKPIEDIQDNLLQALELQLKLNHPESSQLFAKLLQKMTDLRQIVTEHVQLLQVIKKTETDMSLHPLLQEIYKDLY

Turning to `CC(C)OC(=O)Nc1ccccc1`, the Potency result in test [1], in test [2], in test [3], in test [5], in test [8] and in [11] was “inactive” throughout. Besides, the Potency result (in the test with Furin (Homo sapiens); in test [19]; in test [20]; in [21]) was “inactive” throughout. The result in test [4], in [7], in test [17] and in test [18] was inactive. For the same compound, the max response in test [6] is -15.4%; in test [9] it was -6.41%; in test [10] it was -6.43% (inactive); in test [15] it was -0.246% (inactive); in test [16] it was -1.53% (inactive); in test [22], 10.9% (inactive). For the same compound, the activation in [12] is -1.81% (inactive); in [13], 0.27% (inactive); in [14], 12.4% (inactive).
